Measurements reported in PubChem BioAssay (NCI).
This is part of a sample that, as a whole, favours compounds with a hit. Of some 79,000 tested, about 15% had one in any assay. Rule as the data show it: active = growth inhibition above about 70%; inactive = the rest.

Legend:
[1] = NCI Yeast Anticancer Drug Screen. Data for the rad50 strain (AID 155);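 also: 0% = growth of vehicle-only cultures of the same strain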; settings: S. cerevisiae rad50 strain growth inhibition; at 50.0 µM; active compounds read high
In short: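 DNA repair mutant yeast, compound exposure, growth read-out; inhibition is taken relative to vehicle.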

[2] = NCI Yeast Anticancer Drug Screen. Data for the mec2-1 strain (AID 157); settings: S. cerevisiae mec2-1 strain, at 50.0 µM, active compounds read high
In short: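 Strain: mec2-1 (DNA repair/cell cycle alteration). Compound exposure, then growth measured; inhibition expressed relative to vehicle.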

[3] = NCI Yeast Anticancer Drug Screen. Data for the sgs1 mgt1 strain (AID 161);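 also: 0% = growth of cultures given vehicle only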; settings: S. cerevisiae sgs1 mgt1 strain, at 50.0 µM, active compounds read high
In short: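 Test agents were incubated with a DNA-repair-mutant yeast strain. Growth was then read and compared against vehicle-treated controls.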

[4] = NCI Yeast Anticancer Drug Screen. Data for the cln2 rad14 strain (AID 165);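 also: 0% = growth equal to vehicle treated cultures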; settings: S. cerevisiae cln2 rad14 strain, at 50.0 µM, active compounds read high
In short: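 Compounds are applied to the cln2 rad14 yeast strain, and growth is then compared with that of vehicle-treated cultures to give inhibition.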

[5] = NCI Yeast Anticancer Drug Screen. Data for the bub3 strain (AID 167); settings: S. cerevisiae bub3 mutant strain, at 50.0 µM, active compounds read high
In short: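 In this screen, a yeast mutant lacking normal mitotic checkpoint function is challenged with compound. Relative growth versus vehicle gives the inhibition value.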

[6] = NCI Yeast Anticancer Drug Screen. Data for the mlh1 rad18 strain (AID 175); settings: S. cerevisiae mlh1 rad18 strain growth inhibition; at 50.0 µM; active compounds read high
In short: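 Read-out is yeast growth inhibition, calculated against vehicle-only controls. The compound was applied to a strain engineered with DNA damage repair alterations.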

Measured: growth inhibition

CN1C(=O)CC2(C)c3cc(O)cc(Br)c3N(C)C12 (centres undefined)
inactive: [1] 6.6% | [2] -10.5% | [3] 8.45% | [4] 10.5% | [5] -6.25% | [6] 17.7%

COC(=O)NC(Cc1ccccc1)NC(=O)OC(C)(C)C (centres undefined)
inactive: [1] -30.6% | [2] -46% | [3] -20.5% | [4] -0.95% | [5] -4.25% | [6] -12.9%

O=[N+]([O-])c1cc(C2ON=C(c3ccccc3)N2C23CC4CC(CC(C4)C2)C3)ccc1Cl (centres undefined)
inactive: [1] -9.1% | [2] 10.2% | [3] 2.7% | [4] 16% | [5] -0.85% | [6] -8.2%

Cc1cccc(Cl)c1NC1=NCCN1C(=O)CC(=O)c1ccccc1
inactive: [1] 54.1% | [2] -9.2% | [3] 1.1% | [4] 12.8% | [5] 2.05% | [6] 32.7%

Cc1cnc2[nH]c(-c3cccc4ccccc34)cc(=O)c2c1
inactive: [1] 13.2% | [2] 7% | [3] 16.1% | [4] -6.6% | [5] 14.9% | [6] -21.6%

CC(C)(C)c1ccc2c(c1)C(O)(C#Cc1ccccc1)c1ccccc1C2(O)C#Cc1ccccc1 (centres undefined)
inactive: [1] 11.6% | [2] -7.5% | [3] 1.5% | [4] 9.35% | [5] 0.05% | [6] 14.1%

COc1cc(Cn2c(=S)ss/c2=N\C(=S)N(C)C)cc(OC)c1OC
inactive: [1] 1.7% | [2] 4.45% | [3] -0.4% | [4] 6.45% | [5] -2.25% | [6] -12%

Oc1ccc(C(c2ccc(O)cc2)c2ccc(O)cc2)cc1
inactive: [1] 2.1% | [2] 3.9% | [3] 29.9% | [4] 19.1% | [5] 22.1% | [6] -18.2%

COC(=O)C(=O)/C(=C\N1C(=O)CC(=O)NC1=S)C(=O)c1ccc([N+](=O)[O-])cc1
inactive: [1] 17.9% | [2] -0.4% | [3] 9.6% | [4] 1.5% | [5] -5.25% | [6] 6%

OC(C1=NNC(C(O)c2ccccc2)=NN1)c1ccccc1 (centres undefined)
inactive: [1] -29% | [2] 4.7% | [3] 22% | [4] -20.4% | [5] -2.45% | [6] 5.8%

Cc1ccc2nccc(C)c2c1
inactive: [1] -27.8% | [2] -45.1% | [3] -19.6% | [4] -14.7% | [5] -27.6% | [6] -7.8%

O=C(/C=C/c1ccccc1O)c1ccccc1
inactive: [1] -22.8% | [2] -15.7% | [3] 3.2% | [4] 1.9% | [5] -5.2% | [6] -24.6%

CN(Cc1ccccc1)c1ccccn1
inactive: [1] -12.9% | [2] -21.8% | [3] -18.9% | [4] -2.05% | [5] -12.7% | [6] 8.85%

NNS(=O)(=O)c1ccc(/C=C2\NC(=O)NC2=O)cc1
inactive: [1] -4.45% | [2] 1.5% | [3] -17.2% | [4] 13.2% | [5] -26.4% | [6] 23.9%

CC(NC(=O)C(C)(C)C)c1ccc2c(c1)OCCO2 (centres undefined)
inactive: [1] -4.45% | [2] -11.3% | [3] 6.6% | [4] -3.7% | [5] 4.3% | [6] 2.85%

COc1cc2cccc(NC(=O)c3cc(OC)c(OC)c(OC)c3Br)c2cc1OC
inactive: [1] 31.4% | [2] 12.4% | [3] 16.6% | [4] 19.6% | [5] 44.5% | [6] 20.7%

O=c1c2ccccc2c(Cc2ccccc2)nn1C1CCCCCC1
inactive: [1] -14.2% | [2] 2% | [3] 30.9% | [4] -29.5% | [5] 27.1% | [6] 16.1%

CSC(=NNC(N)=O)SC
inactive: [1] 4.4% | [2] -2.8% | [3] 1.2% | [4] -14.2% | [5] -9.7% | [6] 5.4%

OCCn1nnc2ccccc21
inactive: [1] -0.55% | [2] -2% | [3] -4.35% | [4] 5.35% | [5] 1.7% | [6] -3.7%

Cc1ccc2nc(N/N=C/c3sccc3C)cc(C)c2c1
inactive: [1] -24.3% | [2] -19.9% | [3] -20.9% | [4] -3.25% | [5] -30.1% | [6] -21.4%

CNC(=S)N/N=C/c1nc2ccccc2c(=O)n1-c1ccc(Cl)cc1
inactive: [1] 19.6% | [2] 0.75% | [3] 36.6% | [4] 2.55% | [5] -2.5% | [6] 10.2%

COc1ccc(C(=O)OC2CCCC2)cc1
inactive: [1] 45.8% | [2] 6.95% | [3] 39.5% | [4] -9.5% | [5] 9.6% | [6] 24.7%

CSc1ccc(NC(=O)c2ccc(C(=O)Nc3ccc(SC)cc3)cc2)cc1
inactive: [1] -17.5% | [2] -10.7% | [3] -12.6% | [4] -14.9% | [5] -1.95% | [6] -26.7%

CC(C)CCCC(C)C1CCC2(C)C3=C(CCC12C)C1(C)CCC(O)C(C)(C)C1CC3=O (centres undefined)
inactive: [1] -0.35% | [2] -0.5% | [3] -18.6% | [4] 1.85% | [5] 2.1% | [6] -5.45%

COC(=O)NCCCCl
inactive: [1] 5.25% | [2] -10.7% | [3] 3.5% | [4] -14.2% | [5] -0.3% | [6] 3.15%

Cc1ccc(C(=O)NO)cc1
inactive: [1] 28.8% | [2] -5.6% | [3] 7.65% | [4] -4.65% | [5] 13.8% | [6] 17.5%

CN(C)c1ccc(/C=N\NC(=S)NN2CCN(NC(=S)N/N=C\c3ccc(N(C)C)cc3)CC2)cc1
inactive: [1] 30.2% | [2] 11.1% | [3] 5.2% | [4] 4.85% | [5] 1.55% | [6] 27.8%

Nc1nnc(N)c2nc(-c3ccccc3)c(-c3ccccc3)nc12
inactive: [1] 10.4% | [2] 16.4% | [3] 28.1% | [4] -14.8% | [5] 8.15% | [6] 20.9%

CCOC(=O)C(=CN(C)c1ccc(C)cc1)C(=O)OCC
inactive: [1] 20.4% | [2] 2.65% | [3] 8.2% | [4] 9.7% | [5] 25.6% | [6] 8.9%

CCN(CC)CN1C(=O)C(=O)c2ccccc21
inactive: [1] 6.8% | [2] -25.4% | [3] 2.6% | [4] 24.4% | [5] 12.8% | [6] 10.3%

Cc1cccc(C)c1NC(=O)CCC(=O)CC(=O)C(C)C
inactive: [1] -2.6% | [2] -4.85% | [3] -6.2% | [4] 2.55% | [5] 7.25% | [6] -13.1%

O=C(Nc1ccccn1)OCCCl
inactive: [1] -1.6% | [2] 0.6% | [3] 4.35% | [4] 10.1% | [5] -28.2% | [6] 7.1%

FC1(F)C2(OCCO2)C(F)(F)C12OCCO2
inactive: [1] -1.6% | [2] -5.25% | [3] -1.8% | [4] -1.1% | [5] -8.5% | [6] -4.8%

Brc1ccccc1C(Nc1nncs1)Nc1nncs1
inactive: [1] 6.6% | [2] -4.35% | [3] -10.7% | [4] -3.1% | [5] -0.25% | [6] 8.35%

Nc1cc(S(=O)(=O)O)cc2ccc(S(=O)(=O)O)cc12
inactive: [1] -4.15% | [2] 6.75% | [3] -14.6% | [4] -4.35% | [5] -5.65% | [6] 3.95%

CC(=O)NC(Cc1ccc(O)cc1)C(=O)O (centres undefined)
inactive: [1] 10.8% | [2] 5.25% | [3] -3.4% | [4] -19.4% | [5] -9.05% | [6] -3.45%

CCNC(=O)NCN1CCOCC1
inactive: [1] 26.2% | [2] -0.5% | [3] 16.9% | [4] 9.45% | [5] 0.4% | [6] 9%

COC(=O)C(N)C(C)C (centres undefined)
inactive: [1] 13.8% | [2] 9.15% | [3] -10.3% | [4] -6.9% | [5] 4.55% | [6] 0.35%

COc1ccc(C(=O)N/N=C/c2cccc(OC)c2OC)cc1
inactive: [1] -6.3% | [2] -4.75% | [3] -20.1% | [4] -26.2% | [5] 13.1% | [6] -41.8%
